MITF inh: blocks human microphthalmia-associated transcription factor. AlphaScreen MITF homodimerization, bead proximity signal. inhibition, % at 2.6 µM. 650,000 compounds, 0.91% hits; in the data active = inhibition above about 50%
FBW7 act: human FBW7 E3 ligase activation, primary screen. AlphaScreen FBW7–phospho-cyclin E peptide binding, activator screen. normalized activity (activation), % at 26.1 µM. 650,000 compounds, 0.13% hits. Q969H0. AID 1259310; in the data active = normalized activity above about 1.9%;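 also: purified mutant Fbw7 with reduced substrate affinity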
Target sequence (Q969H0 whole entry, looked up): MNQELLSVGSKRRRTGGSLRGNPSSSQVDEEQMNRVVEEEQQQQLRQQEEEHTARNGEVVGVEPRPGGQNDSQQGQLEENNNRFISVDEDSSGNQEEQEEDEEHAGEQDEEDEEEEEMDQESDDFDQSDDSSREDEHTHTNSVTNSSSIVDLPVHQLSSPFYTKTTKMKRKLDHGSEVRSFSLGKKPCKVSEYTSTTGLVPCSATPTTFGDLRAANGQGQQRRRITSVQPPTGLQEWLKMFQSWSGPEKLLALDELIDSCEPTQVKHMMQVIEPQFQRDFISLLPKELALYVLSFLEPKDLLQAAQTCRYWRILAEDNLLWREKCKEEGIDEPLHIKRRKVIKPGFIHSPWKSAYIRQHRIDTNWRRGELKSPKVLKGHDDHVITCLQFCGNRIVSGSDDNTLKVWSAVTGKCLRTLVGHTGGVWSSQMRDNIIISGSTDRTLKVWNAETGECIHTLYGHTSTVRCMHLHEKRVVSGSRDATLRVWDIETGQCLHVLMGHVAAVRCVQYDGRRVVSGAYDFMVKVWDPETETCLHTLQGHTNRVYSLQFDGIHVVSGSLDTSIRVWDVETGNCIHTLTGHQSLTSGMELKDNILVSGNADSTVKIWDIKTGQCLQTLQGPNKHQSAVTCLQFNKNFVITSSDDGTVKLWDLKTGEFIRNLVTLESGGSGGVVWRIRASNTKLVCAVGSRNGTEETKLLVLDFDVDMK
GPR151 activ: human GPR151 activation; 650,000 compounds, 1% hits; activation, % at 11.2 µM; PathHunter beta-arrestin GPR151 cells, luminescence; Q8TDV0; in the data active = activation above about 4.9%
TEAD-YAP block: TEAD-YAP interaction inhibition; HEK-TIYL cells, TEAD-Gal4/YAP UAS-luciferase luminescence; 640,000 compounds, 1.4% hits; inhibition, % at 9.12 µM; in the data active = inhibition above about 32%
GPR151 confirm: confirmation of human GPR151 activators; shares compounds with GPR151 activ; GPR151 PathHunter beta-arrestin cells, luminescence, 90 min; % of EA-reagent control over plate median; activation, % at 11.2 µM; 6,700 tested, under 10 active;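 active = mean percent activation across replicates above the confirmation screen cutoff of 4.91%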
GPR119 counter: activates human GPR119 in a GPR151 counter-screen. shares compounds with GPR151 activ. GPR119 PathHunter beta-arrestin cells, luminescence, 90 min; 0 = compound-well median, 100 = enzyme-acceptor control. activation, % at 11.2 µM. 6,700 compounds, 0.3% hits. AID 1508611;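 active = mean percent activation in the counterscreen above 29.09%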;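 also: counterscreen on off-target GPR119 to flag nonselective hits from the GPR151 activator screen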
Of the large screens only hits and unclear results are named; the others gave an inactive call (follow-up assays come after a bar, where shown); ! = a repeat was not active. Rows were chosen to be rich in hits. Some 3.4% of all compounds tested hit in one or more screens of this group.

COc1cc(NC(=O)C2COc3ccccc3C2)ccc1-c1cn[nH]c1 (centres undefined)	none
O=C(COc1ccccc1)NCc1cccc(CNC(=O)COc2ccccc2)c1	none
Cc1ccc(C(=O)Nc2cccc(C(F)(F)F)c2)o1	GPR151 activ 7.1 | GPR151 confirm inactive | GPR119 counter inactive
Cc1ccc(NC(=O)c2cccc(S(=O)(=O)Nc3cccc(C(=O)O)c3)c2)cc1	GPR151 activ 6.4 | GPR151 confirm inactive | GPR119 counter inactive
Cc1ccccc1Cn1c(=O)c2c(nc3n2CCCN3c2ccc(F)cc2)n(C)c1=O	GPR151 activ 9.7 | GPR151 confirm inactive | GPR119 counter inactive
OCc1ccccc1-c1cnn2c(N3CCC[C@H]3CO)ccnc12	none
COc1cccc(C2/C(=C(/O)c3ccc(C)cc3)C(=O)C(=O)N2c2cccnc2)c1 (centres undefined)	none
c1ccc(COc2ccc(OCCn3cncn3)cc2)cc1	none
O=C(Nc1ccc(Cl)cc1C(F)(F)F)c1cc2nc(-c3ccc(Cl)cc3)cc(C(F)(F)F)n2n1	none
COc1cc2nc(NCCCOC(C)C)n3nc(-c4cccnc4)nc3c2cc1OC	GPR151 activ 5.2 | GPR151 confirm inactive | GPR119 counter inactive
CN1/C(=C2/SC(=Nc3ccc(C4CCCCC4)cc3)N(c3ccccc3)C2=O)Sc2ccccc21	none
CCOC(=O)c1c(NC(=O)/C=C/c2ccc(C)o2)sc(C)c1C	GPR151 activ 9.8 | GPR151 confirm inactive | GPR119 counter inactive
Cc1ccc(NC(=O)CSc2ncn[nH]2)cc1	none
O=C(NC1CC1)c1ccc(-c2nc(NCCOc3ccccc3)c3ncn(-c4ccccc4)c3n2)cc1	none
CCNC(=S)NCc1ccc2c(c1)cc(C)n2C	none
O=C(/C=C/c1ccccc1)NCCOC(=O)Nc1ccccc1	GPR151 activ 9.8 | GPR151 confirm inactive | GPR119 counter inactive
COc1ccc(S(=O)(=O)Nc2ccccc2C(=O)NC(C)C)cc1OC	GPR151 activ 18 | GPR151 confirm inactive | GPR119 counter inactive
COc1ccc(OC)c(-c2cc(C(=O)N/N=C/c3c(C)nn(-c4ccccc4)c3C)[nH]n2)c1	GPR151 activ 5.2 | GPR151 confirm inactive | GPR119 counter inactive
O=P(CCCO)(c1ccccc1)c1ccccc1	GPR151 activ 10 | GPR151 confirm inactive | GPR119 counter inactive
c1ccc(CNc2nc(Nc3ccncc3)nc3c2ncn3-c2ccccc2)cc1	GPR151 activ 6.6 | GPR151 confirm inactive | GPR119 counter inactive
COc1ccc(NC(=O)CCC2CCCCC2)c([N+](=O)[O-])c1	GPR151 activ 6.5 | GPR151 confirm inactive | GPR119 counter inactive
Cc1ccc(C)c(OCCOc2ccc(/C=C3/C(=N)N4C(c5ccccc5)=CSC4=NC3=O)cc2)c1	none
COc1ccc(N2C(=O)C3C(c4ccccc4)C=CC(c4ccccc4)C3C2=O)cc1 (centres undefined)	none
C/C(CCc1ccc2c(c1)OCO2)=N\N=C(/N)SC1CC(=O)N(c2ccccc2)C1=O (centres undefined)	GPR151 activ 6.1 | GPR151 confirm inactive | GPR119 counter inactive
CCOc1ccccc1C1CC(=O)NC2=C1C(=O)CC(c1ccc(OC)c(OC)c1)C2 (centres undefined)	none
CCCCN(CC)S(=O)(=O)c1ccc(C(=O)Nc2sc3c(c2C(=O)OCC)CCN(C(C)C)C3)cc1	GPR151 activ 5.6 | GPR151 confirm inactive | GPR119 counter inactive
CC(=O)Nc1ccc(C(C(F)(F)F)(C(F)(F)F)C(F)(F)F)cc1[N+](=O)[O-]	GPR151 activ 5.0 | GPR151 confirm inactive | GPR119 counter inactive
CCCCn1c(=NC(=O)C(C)(C)C)c(C(=O)OCC)cc2c(=O)n3ccccc3nc21	GPR151 activ 5.3 | GPR151 confirm inactive | GPR119 counter inactive
COc1ccccc1C(=O)Nc1cccc(N(C)C)c1	GPR151 activ 16 | GPR151 confirm inactive | GPR119 counter inactive
CC(C)CCn1c(-c2ccccc2)nc2ccccc21	GPR151 activ 8.6 | GPR151 confirm inactive | GPR119 counter inactive
CCCN1C(=O)/C(=C/c2ccco2)SC1=S	none
O=C(NCc1ccco1)c1ccc(Cn2nnc3ccccc3c2=O)cc1	none
Cc1ccc(Cl)cc1NC(=O)CN(C)S(=O)(=O)c1cccs1	none
COc1ccc(CN2CCN(Cc3ccc(OC)c(OC)c3OC)CC2)c(OC)c1	GPR151 activ 11 | GPR151 confirm inactive | GPR119 counter inactive
C/C(=N\O)c1oc2ccc3c(C)cc(=O)oc3c2c1C	none
COc1ccc(CCNC(=O)c2cccc(Nc3nc4ccccc4n3C)n2)cc1	GPR151 activ 7.8 | GPR151 confirm inactive | GPR119 counter inactive
COc1ccc(C2CCN(CC(=O)N3CCOCC3)CC2)cc1	none
Cc1cc(C)cc(NC(=O)Cn2ncc3c2-c2ccccc2OC3)c1	none
O=C(c1c(F)cccc1Cl)N(c1ccc(F)cc1)C1C=CS(=O)(=O)C1 (centres undefined)	GPR151 activ 7.2 | GPR151 confirm inactive | GPR119 counter inactive
CC1(C)C(c2ccco2)=[N+]([O-])C2(CCCCCC2=O)N1O (centres undefined)	GPR151 activ 7.7 | GPR151 confirm inactive | GPR119 counter inactive
COc1ccc(-c2nc3ccccc3c(=O)n2NC(=O)c2ccccc2F)cc1	none
Cc1ccc(Nc2ncnc3sc4c(c23)CCCC4)cc1	GPR151 activ 20 | GPR151 confirm inactive | GPR119 counter inactive
NC(=O)c1nn(-c2ccccc2)nc1/C=C\C(=O)O	none
COC(=O)c1cc(OC)c(OC)cc1NC(=O)c1cc(Cl)ccc1Cl	GPR151 activ 6.3 | GPR151 confirm inactive | GPR119 counter inactive
CC(=O)Nc1ccc(NC(=O)c2cc3c(=O)n4ccccc4nc3n2C)cc1	none
Cc1cccc(N(C)S(=O)(=O)c2ccc3[nH]cc(C(=O)NCc4ccco4)c(=O)c3c2)c1	none
O=C(O)COc1coc(CN2CCN(c3cccc(Cl)c3)CC2)cc1=O	none
C=CCn1c(=O)c2c(nc3n2CCCN3c2ccc(CC)cc2)n(C)c1=O	GPR151 activ 7.4 | GPR151 confirm inactive | GPR119 counter inactive
CC(=O)c1c(C)[nH]c(C(=O)OCC(=O)Nc2ccc(Br)cc2F)c1C	GPR151 activ 5.0 | GPR151 confirm inactive | GPR119 counter inactive
O=C1c2cccc([N+](=O)[O-])c2C(=O)N1Cc1ccco1	GPR151 activ 5.2 | GPR151 confirm inactive | GPR119 counter inactive
Cn1c(=O)c2c(ncn2CC(=O)N/N=C/c2cccc(F)c2)n(C)c1=O	GPR151 activ 5.6 | GPR151 confirm inactive | GPR119 counter inactive
Cc1nn(-c2cccc(Cl)c2)c2c1C(c1ccccc1Cl)C(C#N)=C(N)O2 (centres undefined)	GPR151 activ 5.5 | GPR151 confirm inactive | GPR119 counter inactive
Cc1ccsc1C(=O)NCC1CCC2(CCN(C(=O)Cc3ccccc3)CC2)O1 (centres undefined)	none
O=C(Nc1ccc(Cl)c2ncsc12)c1ccco1	none
N#Cc1ccccc1NC(=S)NC(=O)/C=C/c1ccco1	none
